Measurements: PubChem BioAssay (NCATS)
Where “and” joins values, the source holds several entries; their conditions need not be identical. Equal entries are not always repeated. Records with an inconclusive call do not appear. A structure can be active in one record and inactive in another. Calls of active or inactive are those of the source. The call rests on the fitted dose curve; in most records, active means well fitted curve in the direction sought with a large enough effect; inconclusive means small, poorly fitted or top-dose-only effect, or another doubt; inactive means no such curve, though single readings can be large; an effect the other way counts as inactive or inconclusive.

Tests used:
[1] = Viability qHTS for spleen associated tyrosine kinase inhibitor (SYKi) naive MV4-11 cells (AID 1963823); settings: MV4-11 AML viability, CellTiter-Glo luminescence, 72 h; series mostly up to 45 µM; further: nearly all actives have a fitted effect of over 40% in size
Method in brief: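 CellTiter-Glo luminescence, 10 min room-temperature incubation, gave viability. Cells: naive MV4-11 (500/well), treated 72 hr at 37 C, 5% CO2.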

[2] = Viability qHTS for spleen associated tyrosine kinase inhibitor (SYKi) drug resistant MV4-11 cells (AID 1963824); settings: SYKi-resistant MV4-11 viability, CellTiter-Glo, 72 h; series mostly up to 45 µM; further: nearly all actives have a fitted effect of over 35% in size
Method in brief: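 SYK-inhibitor-resistant MV4-11 AML cells were seeded at 500 per well onto compound and cultured 72 hours (37 °C, 5% CO2). CellTiter-Glo was then added, and after 10 min at room temperature, luminescence gave viability.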

[3] = Quantitative highthroughput screen to assess conditional lethalithy of NOMO1 cells grown in Human Plasma-Like Medium with dialyzed fetal bovine serum (HPLM+ds) (AID 1963878); settings: NOMO1 AML cells in HPLM+ds, CellTiter-Glo viability, 48 h; series mostly up to 45.8 µM; further: nearly all actives have a fitted effect of over 35% in size;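 on Viability: 100% = DMSO wells and 0% = empty wells on each plate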
Method in brief: (§1)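 Each medium arm—HPLM with 10% dialyzed FBS, or RPMI1640 with 5 mM glucose and 10% untreated or dialyzed FBS—was screened against an 11-point, 3-fold compound titration for 48 h at 37 °C, with CellTiter-Glo luminescence as endpoint.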

[4] = Quantitative highthroughput screen to assess conditional lethalithy of P12 Ichikawa cells grown in Human Plasma-Like Medium with dialyzed fetal bovine serum (HPLM+ds) (AID 1963879); settings: ATP luminescence, 48 h; Potency: viability; series mostly up to 45.8 µM; further: nearly all actives have a fitted effect of over 35% in size
Method in brief: as §1

[5] = Quantitative highthroughput screen to assess conditional lethalithy of SEM cells grown in RPMI1640 with unreated serum (RPMI+s) (AID 1963883); settings: SEM B-ALL cells, CellTiter-Glo viability, 48 h; series mostly up to 45.8 µM; further: nearly all actives have a fitted effect of over 35% in size;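 on Viability: 100% = DMSO wells and 0% = empty wells without cells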
Method in brief: as §1

[6] = Quantitative highthroughput screen to assess conditional lethalithy of SEM cells grown in RPMI1640 with dialyzed fetal bovine serum (RPMI+ds) (AID 1963884); settings: SEM B-ALL cells, RPMI+dialyzed FBS, CellTiter-Glo viability, 48 h; series mostly up to 45.8 µM; further: nearly all actives have a fitted effect of over 35% in size;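 on Viability: 100% = DMSO control wells and 0% = empty wells without cells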
Method in brief: as §1

[7] = Quantitative highthroughput screen to assess conditional lethalithy of P12 Ichikawa cells grown in RPMI1640 with dialyzed fetal bovine serum (RPMI+ds) (AID 1963880); settings: ATP luminescence, 48 h; Potency: P12-Ichikawa viability; series mostly up to 45.8 µM; further: nearly all actives have a fitted effect of over 35% in size;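 on Viability: 100% = DMSO wells and 0% = empty wells on each plate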
Method in brief: as §1

[8] = Quantitative highthroughput screen to assess conditional lethalithy of P12 Ichikawa cells grown in RPMI1640 with untreated serum (RPMI+s) (AID 1963881); settings: ATP luminescence, 48 h; Potency: viability; series mostly up to 45.8 µM; further: nearly all actives have a fitted effect of over 35% in size;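 on Viability: 100% = DMSO wells and 0% = empty wells without cells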
Method in brief: as §1

[9] = Cellular viability qHTS for adrenocortical cancer (ACC) cell line SW-13 (AID 1963989); settings: SW-13 ACC cells viability, CellTiter-Glo, 48 h; activity (max response): stronger effect = lower value; further: nearly all actives have a fitted effect of over 65% in size;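 on activity (max response): cells grown in serum-free medium with ITS supplement; on the % scale 0 is the no-effect control and ±100 the full control effect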
Method in brief: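 Compound titrations (up to 46 uM final, in DMSO) were applied to SW-13 cells for 48 h at 37C/5% CO2. Reading used CellTiter-Glo after 20 min at room temperature; fitted curves yielded IC50 and efficacy.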

[10] = Cellular viability qHTS for adrenocortical cancer (ACC) cell line NCI-H295R (AID 1963990); settings: CellTiter-Glo ATP luminescence, 48 h; series mostly up to 46.1 µM; further: nearly all actives have a fitted effect of over 60% in size
Method in brief: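 Readout: CellTiter-Glo luminescence, 20 min RT. Exposure: 48 h, 37C/5% CO2. Cells: NCI-H295R, ITS-DMEM serum-free. Range: up to 46 uM. Analysis: 4PL fit, IC50 plus efficacy.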

[11] = Quantitative highthroughput screen to assess conditional lethalithy of SEM cells grown in Human Plasma-Like Medium with dialyzed fetal bovine serum (HPLM+ds) (AID 1963882); settings: SEM B-ALL cells in HPLM+ds, CellTiter-Glo viability, 48 h; series mostly up to 45.8 µM; further: nearly all actives have a fitted effect of over 35% in size
Method in brief: as §1
Potency means the concentration at half of the fitted maximal effect.

In the case of `CC(C)(C)NC(=O)Nc1cccc(Nc2ncc(F)c(NC(C)(C)CO)n2)c1`, the Potency [1] is reported as 1480 nM (active), the Potency [2] is reported as 2.31 µM (active) and the Potency [3] is reported as “inactive”. For the same compound, the Potency [4] was 8330 nM (active), the Potency [5] was 7430 nM (active) and the Potency [6] was 6620 nM (active).

With `c1cnc2cc3c(cc2n1)C1CNCC3C1` the Potency [1] was “inactive”, the Potency [2] was “inactive” and the Potency [3] was “inactive”. The Potency [7] was “inactive”, the Potency [8] was “inactive” and the Potency [5] was “inactive”. The Potency [6] was “inactive”, the activity (max response) [9] was 7.13% (inactive) and 6.77% (inactive) and the Potency [10] was “inactive”.

With `COC(=O)Nc1ccc(-c2nc(N3CCOCC3)c3cnn(C4CCN(Cc5cccnc5)CC4)c3n2)cc1` the Potency [1] was 517 nM (active), the Potency [2] was 0.58 µM (active) and the Potency [3] was 1050 nM (active). The Potency [4] was 5900 nM (active), the Potency [7] was 1480 nM (active) and the Potency [8] was 469 nM (active). The Potency [11] was 662 nM (active), the Potency [5] was 296 nM (active) and the Potency [6] was 372 nM (active). The Potency [9] was 12.6 µM (active) and the Potency [10] was 5.01 µM (active).

With `NC1(c2ccc(-c3nc4ccn5c(=O)[nH]nc5c4cc3-c3ccccc3)cc2)CCC1` the Potency [1] was 3720 nM (active), the Potency [2] was 11.9 µM (active) and 8.2 µM (active) and 5.9 µM (active) and the Potency [3] was 20900 nM (active). The Potency [11] was 1660 nM (active), the Potency [5] was 2090 nM (active) and the Potency [6] was 1480 nM (active). The Potency [9] was 20.6 µM (active) and 17.8 µM (active) and the Potency [10] was 10.3 µM (active) and 7.94 µM (active).

In the case of `CC(C)(C)c1nc(-c2cccc(NS(=O)(=O)c3c(F)cccc3F)c2F)c(-c2ccnc(N)n2)s1`, the Potency [1] is reported as 1840 nM (active), the Potency [2] is reported as 16.6 µM (active) and the Potency [3] is reported as 2960 nM (active). For the same compound, the Potency [4] was “inactive”, the Potency [7] was 743 nM (active) and the Potency [8] was 2960 nM (active). For the same compound, the Potency [11] was “inactive”, the Potency [5] was 2640 nM (active) and the Potency [6] was “inactive”.

For `Cc1ccc(C(=O)Nc2ccc(CN3CCN(C)CC3)c(C(F)(F)F)c2)cc1C#Cc1cnc2cccnn12`, the Potency [1] was “inactive”, the Potency [2] was 0.0053 µM (active) and the Potency [3] was 935 nM (active). For the same compound, the Potency [9] was 3.16 µM (active) and the Potency [10] was 4.47 µM (active).

In the case of `CC[C@@]1(O)C[C@H](O[C@H]2C[C@H](N(C)C)[C@H](O[C@H]3C[C@H](O)[C@H](O[C@H]4CCC(=O)[C@H](C)O4)[C@H](C)O3)[C@H](C)O2)c2c(cc3c(c2O)C(=O)c2c(O)cccc2C3=O)[C@@H]1C(=O)OC`, the Potency [1] is reported as 1660 nM (active), the Potency [2] is reported as 1.32 µM (active) and the Potency [3] is reported as 1180 nM (active). The Potency [4] was “inactive”, the Potency [7] was 16600 nM (active) and the Potency [6] was 66.2 nM (active). For the same compound, the Potency [9] was 10 µM (active) and the Potency [10] was 22.4 µM (active).

With `Fc1ccc(Cl)cc1-c1nc(Nc2ccncc2)c2nccnc2n1` the Potency [1] was “inactive and 18.6 µM (active)”, the Potency [2] was “inactive” and the Potency [3] was “inactive”. The Potency [4] was “inactive”, the Potency [7] was “inactive” and the Potency [8] was “inactive”. For the same compound, the Potency [11] was “inactive”, the Potency [5] was “inactive” and the Potency [6] was “inactive”. For the same compound, the activity (max response) [9] was -19.5% (inactive) and the Potency [10] was “inactive”.

For `CC[C@H](C)C(=O)O[C@H]1C[C@@H](C)C=C2C=C[C@H](C)[C@H](CC[C@@H]3C[C@@H](O)CC(=O)O3)[C@H]21`, the Potency [1] was 8330 nM (active), the Potency [2] was 2.66 µM (active) and 3.17 µM (active) and 4.68 µM (active) and the Potency [3] was 14800 nM (active). For the same compound, the Potency [11] was “inactive”, the Potency [6] was “inactive” and the activity (max response) [9] was -5.87% (inactive). For the same compound, the Potency [10] was “inactive and 17.8 µM (active)”.

In the case of `Nc1nc(N)c2nc(-c3cccc(O)c3)c(-c3cccc(O)c3)nc2n1`, the Potency [1] is reported as 13000 nM (active), the Potency [2] is reported as 14.6 µM (active) and the Potency [3] is reported as 10500 nM (active). For the same compound, the Potency [11] was 10500 nM (active) and the Potency [5] was 18700 nM (active).

With `O=C1NC(O)CCN1[C@@H]1O[C@H](CO)[C@H](O)[C@H]1O` (some centres undefined) the Potency [1] was “inactive”, the Potency [2] was “inactive” and the Potency [3] was 20900 nM (active). For the same compound, the Potency [4] was “inactive”, the Potency [7] was “inactive” and the Potency [11] was “inactive”. The Potency [5] was “inactive”, the Potency [6] was “inactive” and the activity (max response) [9] was -1.6% (inactive).

With `COc1ccc(C=Cc2cc(OC)c(OC)c(OC)c2)cc1NC(=O)[C@H](N)CO` the Potency [1] was 33.2 nM (active), the Potency [2] was 0.0417 µM (active) and the Potency [4] was 29.6 nM (active). The Potency [7] was 46.9 nM (active), the Potency [8] was 16.6 nM (active) and the Potency [11] was 26.4 nM (active). The Potency [5] was 20.9 nM (active), the Potency [6] was 29.6 nM (active) and the Potency [9] was 0.126 µM (active). For the same compound, the Potency [10] was 0.199 µM (active).

With `FC(F)c1nc2ccccc2n1-c1nc(N2CCOCC2)nc(N2CCOCC2)n1` the Potency [1] was 186 nM (active), the Potency [2] was 820 nM (active) and 525 nM (active) and the Potency [3] was 14.8 nM (active). For the same compound, the Potency [10] was 0.562 µM (active).

For `Cc1nc(N)sc1-c1ccnc(Nc2ccc(N3CCOCC3)cc2)n1`, the Potency [1] was 82 nM (active), the Potency [2] was 0.164 µM (active) and the Potency [3] was 4180 nM (active). The Potency [5] was 2350 nM (active), the Potency [6] was 2090 nM (active) and the activity (max response) [9] was 4.45% (inactive). For the same compound, the Potency [10] was “inactive”.
